Mito fusion yeast: inhibitors of mitochondrial division or activators of mitochondrial fusion. S. cerevisiae fusion-defective mutant growth rescue, CellTiterGlo 48 h. Potency, µM (highest dose often 46.1 µM), for inactives: at the highest dose growth rescue (activation), most hits filed as activators. actives 0.23% (n = 320,000). AID 485298; note: potency is the fitted concentration of half-maximal effect; % of control where 0% means no effect; nearly all actives have a fitted effect of over 45% in size
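Luminescent cell viability in 1536-well qHTS format served as the measure of rescued growth in ts fusion-mutant S. cerevisiae cultured on non-fermentable YPEG for 48 hours at 37C.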
IL2 activator: IL-2 activation; IL-2 activation reporter assay, cell-based qHTS; stimulated with anti-CD3/CD4/CD28 beads; in transgenic mouse T cells; activation, % (series mostly up to about 46 µM); actives 0.065% (n = 360,000); AID 652025; in the data active = activation above about 50%; inconclusive = mostly about 30% to 49%; note: 0% is about no effect
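EGFP and DsRed fluorescence is measured by plate cytometry in unstimulated transgenic mouse T cells exposed to compound for 60 minutes, then stimulated 18 hours at 37 degrees C with anti-CD3/anti-CD4 beads plus anti-CD28.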
PTHR1 agonist: agonists of human PTHR1 parathyroid hormone receptor. Q03431. HEK293 GP2 PTHR1 cells, GloSensor cAMP luminescence, 1 h. Potency, µM (series often up to 115 µM), without a hit: at the top dose activation, hits mostly activators. actives 0.075% (n = 410,000). AID 743266; note: potency is the fitted concentration of half-maximal effect; nearly all actives have a fitted effect of over 55% in size
Target sequence (Q03431 whole entry, looked up): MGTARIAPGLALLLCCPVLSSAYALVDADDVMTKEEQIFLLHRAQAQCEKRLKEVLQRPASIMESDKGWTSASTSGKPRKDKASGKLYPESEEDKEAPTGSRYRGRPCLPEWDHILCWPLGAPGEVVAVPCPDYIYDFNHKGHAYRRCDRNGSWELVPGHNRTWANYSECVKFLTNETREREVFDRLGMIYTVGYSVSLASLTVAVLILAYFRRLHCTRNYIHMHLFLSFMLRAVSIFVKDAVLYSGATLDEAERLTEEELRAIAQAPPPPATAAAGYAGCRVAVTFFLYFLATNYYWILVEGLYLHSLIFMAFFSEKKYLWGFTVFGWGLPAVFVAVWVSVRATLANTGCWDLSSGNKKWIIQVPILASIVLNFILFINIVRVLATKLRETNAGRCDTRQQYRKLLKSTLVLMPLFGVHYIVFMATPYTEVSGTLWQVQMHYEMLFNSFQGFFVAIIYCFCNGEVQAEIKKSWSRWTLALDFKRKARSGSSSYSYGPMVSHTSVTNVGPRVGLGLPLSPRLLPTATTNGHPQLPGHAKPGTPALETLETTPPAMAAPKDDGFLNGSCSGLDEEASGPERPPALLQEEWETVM
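HEK-293-derived GP2 cells expressing PTHR1 and a GloSensor cAMP reporter, 3,000/well, plated overnight, given luciferin plus IBMX (each 0.5 mM as added) for 1 h at 37 °C, then compound for 1 h at 37 °C. Luminescence was read after 15 min at room temperature.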
BCR signal inh: inhibitors of chronic active B-cell receptor signaling. Potency, µM (titrated, usually from 46.1 µM), inactives show at the highest dose activity change, negative = inhibition, most hits filed as inhibitors. actives 0.05% (n = 340,000). ABC-DLBCL IkBa-CBG/CBR reporter, luminescence ratio, 4 h; active = well fitted inhibition curve with a large enough effect in the signal ratio, with a control signal flat, not every such curve was filed as active; inconclusive = small, poorly fitted or top-dose-only effect, or effect the other way, or a change in a side signal; the % refers to the signal ratio;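 note: potency is the fitted concentration of half-maximal effect; plate controls were basal doxycycline-induced cells for no effect and cells given 10 µM MG132 for full effect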
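Compounds up to 46 uM were incubated four hours with TMD8 cells whose green CBG68 luciferase is fused to IkappaBalpha; red CBR luminescence normalised the signal, and concentration-effect curves were fitted to fusion, red and ratio data.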
TCR activator: T cell receptor activation. primary human leukocytes, anti-CD3, IL-2 HTRF, 48 h. Potency, µM (highest dose often 9.22 µM), for inactives: top-dose activation of IL-2 secretion, usual class: activators. 330,000 tested, under 10 active. AID 504894; note: % of control where 0% means no effect
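Primary human leukocytes were stimulated with a-CD3 beads plus compounds for 48 hr without co-stimulation; secreted IL-2 was quantified by HTRF using a-IL-2-K (europium cryptate) and a-IL-2-d2, excited at 320nm with acceptor emission read at 665nm.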
BRCA1 expr act: BRCA1 expression activation | actives 1.1% (n = 380,000) | Potency, µM (highest dose often 46.1 µM), inactives show at the highest dose activation, hits mostly activators | AID 624202 | MCF7-BRCA1-FFLuc reporter, luminescence, 48 h; response scale: scaled: vehicle 0%, 10 µM genistein 100%; note: potency is the fitted concentration of half-maximal effect; nearly all actives have a fitted effect of over 80% in size
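MCF7-BRCA1-FFLuc, 2000 cells/well; 2 h attach, 37 °C/5% CO2; compound 48 h; luciferase substrate 15 min; luminescence end-point. Norm. to genistein 10 microM max activation and DMSO; concentration-response curves fitted.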
* = called active by the depositor; i = inactive; ? = inconclusive; · = no result given; ! = not confirmed by another sample; [ ] = another dose, or the depositor's remark. Compounds with a hit are over-represented: about 1.3% of the library has one in this group of screens. Unless noted, calls come from the whole dose curve; as a rule, active = well fitted curve in the direction sought with a large enough effect; inconclusive = small, poorly fitted or top-dose-only effect, or another doubt; inactive = no such curve, though single readings can be large; an effect the other way counts as inactive or inconclusive.

SMILES	Mito fusion yeast	IL2 activator	PTHR1 agonist	BCR signal inh	TCR activator	BRCA1 expr act
C/C(=N\Nc1cc(N2CCOCC2)ncn1)c1ccccc1	-23%	-2	-13%	-6%	-3%	1.8µM*
Fc1ccc(N/N=C/c2ccncc2)c(F)c1	5%	-1	-16%	-4%	-6%[46.1 µM]	14µM*
c1ccc(Cn2c(-c3ccco3)nc3nc4ccccc4nc32)cc1	2%	2	-29%	6%	-1%	?
Cn1cccc1C(=O)C(=O)Nc1ccc(F)c(F)c1	1%	0	-31%	?	1%	5.6µM*
COc1ccc(CCNC(=O)CSc2nc(=O)[nH]c3c2CCC3)cc1OC	1%	0	i	0%	2%	-12%
CCOC(=O)CSc1c(-c2cccs2)[nH]c2ccccc12	14µM*	-6	-28%	?	1%	-95%
COc1ccc(OCC(=O)Nc2nc3ccccc3[nH]2)cc1	0%	0	-6%[57.5 µM]	?	6%	10µM*
Fc1ccc(COc2ccc(-c3nnco3)cc2)c(Cl)c1	?	-3	-29%	?	4%	8.9µM*
Clc1ccc(C2=Nn3c(nnc3-c3cc(-c4ccccc4)n[nH]3)SC2)cc1	-14%	-1	-24%[57.5 µM]	5.2µM*	·	-90%
O=C(NC1CCCCCCC1)c1cc(F)c(F)cc1Cl	9%	2	2%	5%	10%	1.8µM*
CCN(CC)S(=O)(=O)c1ccc2c(c1)N(CC(=O)N1CCN(c3ccc(OC)cc3)CC1)C(=O)CO2	·	·	i	6%	·	·
O=C(CCNC(=O)c1ccco1)Nc1ccc(Cl)cc1	2%	1	i	-2%	9%	15%
COc1ccc(C(CC(=O)Nc2nccs2)n2cccc2)cc1 (stereo not drawn)	5%	0	-1%[57.5 µM]	?	-33%	6.3µM*
COc1cc(OC)cc(C(=O)NC(C(=O)Nc2ccc3c(c2)OCCO3)C(C)C)c1 (stereo not drawn)	8%	0	i	?	·	50%
O=S(=O)(NCC(c1ccc2c(c1)OCO2)N1CCN(c2ccccc2)CC1)c1ccccc1 (stereo not drawn)	?	-2	i	1%	4%	-21%
CCOc1ccc2nc(NC(=O)CCC(=O)c3cccs3)sc2c1	2%	1	-9%[57.5 µM]	0%	-2%	1.8µM*
Cc1cccc(N/C=C/c2onc(C)c2[N+](=O)[O-])c1	2%	0	i	·	0%	2.5µM*
CCCCCNC(=O)C(C#N)c1nc2ccccc2nc1N1CCCC1 (stereo not drawn)	-1%	150*	-24%[57.5 µM]	?	1%	14%
Cc1cc(NCCCN)nc(-c2ccccc2O)n1	3%	0	15%[57.5 µM]	?	-5%	3.5µM*
Cc1cc(C)nc(SC2c3cccc4cccc(c34)C2NS(=O)(=O)c2ccccc2)n1 (stereo not drawn)	20µM*	0	-18%	2%	3%	-59%
CCOC(=O)c1nn(-c2ccc3c(c2)OCO3)cc1O	-2%	0	-7%[57.5 µM]	2%	0%	3.2µM*
Cc1ccc(-n2c3c(c(=O)[nH]c2=O)C(NC(=O)C(C)(C)C)(C(F)(F)F)C(=O)N3)cc1 (stereo not drawn)	·	·	-14%	·	·	·
Cc1ccccc1OCC(=O)O/N=C(\N)Cc1cccs1	2%	0	i	?	14%	38%
CCn1c2ccccc2c2cc(NC(=O)N3CCOCC3)ccc21	0%	-4	i	-2%	0%	11µM*
CCCc1ccc(Oc2cc(Cl)nc(N)n2)cc1	0%	4	i	?	-8%	82%
SMILES	Mito fusion yeast	IL2 activator	PTHR1 agonist	BCR signal inh	TCR activator	BRCA1 expr act
CC1CCCN(C(=O)CSc2nnc(-c3cccs3)o2)C1 (stereo not drawn)	-1%	-5	-4%	4%	0%	103%
CC(C)c1ccc(NC(=S)Nc2ccc3cn[nH]c3c2)cc1	-8%	-1	-10%	-17%	3%	?
O=C(COc1ccc(Cl)cc1Cl)NC(=O)NC1CCCC1	16%	-2	-21%	2%	7%	4µM*
N#C/C(=C(/O)CN1CCCCC1)c1nc(-c2ccc(Cl)cc2)cs1	-2%	-2	-7%[57.5 µM]	13%	3%	7.1µM*
Cc1ccc(-n2ncc3c(Nc4cccc(C)c4)ncnc32)cc1	·	·	i	?	·	2.8µM*
O=C(Nc1ccc(Nc2ccccc2)cc1)c1ccccc1	·	0	-97%	·	-6%	3.5µM*
Cc1ccc(NC(=O)c2cccc(Cl)c2)nc1	1%	-1	-7%	?	-2%	?
CC(C)=CCC/C(C)=C/CC/C(C)=C/CCC1(C)CCc2cc(O)ccc2O1 (stereo not drawn)	·	·	·	·	·	0%
Cc1ccc(-c2nc(C#N)c(NCCc3ccccn3)o2)cc1	0%	1	-30%[57.5 µM]	?	0%	3.5µM*
O=C(CSc1nc2ccccc2s1)Nc1ccc(N2CCOCC2)c(Cl)c1	24%	-4	-41%	?	4%[46.1 µM]	-41%
O=C(N/N=C/c1ccc2c(c1)OCO2)c1ccc(Br)o1	3%	-3	-3%	?	-3%[46.1 µM]	5.6µM*
O=C1Cc2c([nH]c3ccc(Br)cc23)-c2ccccc2N1	7.3µM*	2	-88%	·	7%	-76%
COc1cc2c(cc1OC)C(C)N(C(=O)c1cc3c(s1)-c1ccccc1OC3)CC2 (stereo not drawn)	20µM*	-3	i	?	4%	-22%
Nc1nc(=S)[nH]c2n[nH]nc12	·	·	·	·	·	-12%
O=C(CNS(=O)(=O)c1ccccc1)N1CCc2ccccc2C1	2%	0	-13%	-1%	·	11µM*
CC(=O)c1ccc(NC(=O)/C(=C\c2ccc(F)cc2)NC(=O)c2ccco2)cc1	2%	-1	-4%	8%	-2%	3%
CC(C1CC2CCC1C2)N1CC(O)=C(c2nc3ccccc3[nH]2)C1=N (stereo not drawn)	3%	-4	-8%	0%	17%	0%
Cn1nnnc1SCc1cccc(CSc2nnnn2C)n1	-1%	0	i	-1%	-2%	1%
O=C(N/N=C/c1c[nH]c2ccccc12)c1ccccc1	1%	0	i	?	11%	10µM*
COc1cccc(C(=O)N/N=C(\C)CC(=O)Nc2ccc(N(C)C)cc2)c1	-17%	0	-5%	?	3%	-47%
Cc1cc(/C=N/Nc2ccc([N+](=O)[O-])cn2)c(C)n1-c1ccccc1	-4%	-3	-14%	?	-5%	10µM*
O=C(/C=C\c1ccco1)c1ccc(NC(=O)c2ccco2)cc1	9%	0	-37%	8%	4%	1.8µM*
CC(=O)N(O)c1ccc(/C=C2\C=Cc3ccccc32)cc1	·	·	·	·	·	74%

Source: PubChem
